Experimental findings from PubChem BioAssay (NCI) are described below.

This is part of a sample that, as a whole, favours compounds with a hit. Of some 83,000 tested, about 20% had one in any assay.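 Cells were grown in 96-well plates and exposed to the test compound at a single concentration for 48 hours; results are reported as percent growth, with values below 10 considered active.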 A number with no mark means an inactive call. Active and inactive are the calls of the source.

In this test the test system is MDA-MB-468 breast. In words: NCI-60 one-dose screen, 48 h (100 = growth as untreated, 0 = no growth, -100 = all killed). Particulars: 10 µM unless noted.
Consider `CC1(C)[C@@H](O)CC[C@]2(C)[C@H]3CC[C@@H]4[C@H]5[C@H](C(=O)/C=C\c6ccncc6)CC[C@]5(O)CC[C@@]4(C)[C@]3(C)CC[C@@H]12`, for which the growth was 17.5%.
As for `CCCCCCCCN(CCCCCCCC)CC(O)c1cc(-c2ccccc2)nc2ccc(OC)cc12` (stereo not given), the figure is 104%; as for `Nc1ccc(-c2cc3c(Nc4ccc(Oc5cccc(C(F)(F)F)c5)c(Cl)c4)ncnc3s2)cc1`, -9.82% (active); as for `COc1cc2c(c(OC)c1OC)-c1cc(I)c(O)cc1[C@@H](NC(C)=O)CC2`, -32.9% (active).
With `Cn1c(=O)c2nc(/C=C/c3ccccc3)c(=O)[nH]c2n(C)c1=S` the figure was 103%.
As to `Cc1nc2c3c(ncn2n1)Oc1c(c(=O)[nH]c2ccccc12)C3c1ccc(Cl)cc1` (stereo not given), the growth is 109%.
As for `O=C(CCl)Oc1ccc(-c2ccccc2)c(Br)c1`, the figure is 97.5%; as for `COc1ccc(OC)c(C2C(C#N)=C(N)Oc3cc(O)ccc32)c1` (stereo not given), 81.1%; as for `C/C(=C\c1ccccc1)C(O)C(=O)c1nc2ccc([N+](=O)[O-])cc2[nH]c1=O` (stereo not given), 89.7%.
As for `Cc1ccc(N2CCN(C3=C(Cl)C(=O)c4ncccc4C3=O)CC2)cc1`, the figure is -63.9% (active); as for `Clc1ccc(C2=NN[C@H](c3cn(-c4ccccc4)nc3-c3ccccc3)C2)cc1`, 57.1%.
For `Cc1ccc2cc3c(NC(=O)c4cccnc4)nn(C)c3nc2c1`, the growth is 80.3%.
With `COc1ccc(Nc2ncc(C#N)c(NCCCNC(=O)C3CCC3)n2)cc1` the figure was 43%; with `CCSc1nc(-c2cccs2)n2nc(-c3ccco3)cc2n1`, -37.1% (active); with `Cc1ccc(S(=O)(=O)Nc2ccc(-c3cc(-c4cccc(F)c4)c(C#N)c(=O)[nH]3)cc2)cc1`, 67.9%.
On to `COc1ccc(-c2nnc(NC(=O)CN3CCN(c4cc5c(cc4F)c(=O)c(C(=O)O)cn5C4CC4)CC3)s2)cc1OC`, for which the growth is 93%.
As for `O=c1[nH]c2ccccc2cc1CSc1ccccc1Nc1nccc(-c2ccc(C(F)(F)F)cc2)n1`, the figure is 47.6%; as for `C=CCOc1ccc2c(c1)CC[C@@H]1[C@@H]2CC[C@@]2(C)[C@H]1CC[C@]2(C)O`, 81.2%.
With `CC(=O)OC[C@H]1OC(Sc2sc(C(=O)c3ccc(Cl)cc3)c(N)c2-c2nc3ccccc3s2)[C@H](OC(C)=O)[C@@H](OC(C)=O)[C@@H]1OC(C)=O` (stereo not given in full), the growth is 112%.
As for `N#C/C(=C\c1ccc(Br)cc1)n1nnc2cccc(F)c21`, the figure is -0.554% (active); as for `COc1cccc(N2CCN(c3ncnc4c3[nH]c3ccc(F)cc34)C[C@H]2C)c1`, 27.5%; as for `COC(=O)[C@H](CSC)N(C)C(=O)[C@@H]1CSSC[C@@H](NC(=O)c2nc3ccccc3cc2O)C(=O)NCC(=O)N1C`, 61.3%.
With `COc1ccc(Nc2nc(-c3cc(O)c(C)c(C)c3O)cs2)cc1` the figure was -6.65% (active); with `Cn1c(=O)c2[nH]c(CC(=O)O)nc2n(C)c1=O`, 107%.
On to `CC(=O)Nc1cc(F)cc(C(F)(F)F)c1Cl`, for which the growth is 86.3%.
Consider `O=[N+]([O-])c1cc[n+]([O-])cc1`, for which the growth is 98.1%.
With `COc1cc(C=Nc2oc(-c3ccccc3)c(-c3ccccc3)c2C#N)cc(CN2CCCCC2)c1O` the figure was 95.6%; with `O=C(CSc1nc2sc3c(c2c(=O)n1-c1ccccc1)CCCCC3)N/N=C/c1ccc(F)cc1`, -3.84% (active).
As for `CN(C)c1ccc(/C=C/c2nccc3ccccc23)cc1`, the figure is -1.08% (active).
With `NC(=O)c1cccc(-n2ccc3cc(NC(=O)c4ccc(N5CCOCC5)c(C(F)(F)F)c4)ccc32)n1` the figure was 75.7%.
Regarding `COc1cccc(/C=N\Nc2ccc([N+](=O)[O-])cn2)c1O`, the growth was 26.4%.
Turning to `C/C(=C\c1csc(C)n1)[C@@H]1C[C@@H]2O[C@]2(C)CCC[C@H](C)[C@H](O)[C@@H](C)C(=O)C(C)(C)[C@@H](O)CC(=O)N1`, the growth is 22.4%.
As for `CCCCCCN1C=C/C(=C\C(=O)n2ccc3ccccc32)c2ccccc21`, the figure is -12% (active).
With `O=C(OCc1nc2nc(Cl)nc(N3CCOCC3)c2[nH]1)n1ccnc1` the figure was -26.9% (active); with `C=C1c2nc3ccccc3n2C=C(c2cccc(Cl)c2)N1Cc1ccc(OC)cc1`, 32%; with `CC(=O)C1=C(O)C=C2Oc3c(C(=O)/C=C/c4ccccc4)c(O)c(C)c(O)c3[C@]2(C)C1=O`, 30.3%.
With `CCN(CC)CCCC(C)Nc1c(C)cnc2cc(Cl)c(C)cc12` (stereo not given) the figure was 99.7%; with `O=c1cc(-c2ccccc2)[nH]c2ncc(-c3ccc(F)cc3)n12`, 83%.
As for `Cc1nc2ncccc2nc1Nc1ccc(S(=O)(=O)Nc2cncs2)cc1`, the growth is 97.7%.
As for `CN1C(=O)C2(NN=C(c3cccc4ccccc34)S2)c2ccccc21` (stereo not given), the figure is 32.4%.
